Laboratory results from PubChem BioAssay (NCATS).
A number with no mark means an inactive call. Results filed as inconclusive are left out. For part of these data: Results with a measured potency or affinity are listed apart. Calls of active or inactive are those of the source. Unless noted, no rule for the calls is given here.

Legend:
[1] = Ebola virus entry assay, green fluorescence channel
[2] = Ebola virus entry assay, blue channel fluorescence
[3] = Ebola virus entry assay, ratio channel
[4] = Ebola virus entry assay, reporter ratio channel; Channel type: primary
[5] = Ebola virus entry assay, blue channel (ratio component)
[6] = qHTS assay for measurement of the activity of small molecule inhibitors on Zika virus induced Caspase-3 activity in human iPSC derived neural progenitor cells (hNPCs) (AID 1224857; active = well fitted inhibition curve with a large enough effect; also: % of control where 0% means no effect; nearly all actives have a fitted effect of over 65% in size); details: hNPCs ZIKV-induced caspase-3/7, Caspase-Glo luminescence, 6 h; series mostly up to 45.7 µM
Procedure, shortened: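 Zika virus (2 FFU/cell) infection of human iPSC-derived NPCs, 6 h, following 1 h compound preincubation. Read-out: Caspase-Glo 3/7 luminescence.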

[7] = qHTS assay for measurement of the activity of small molecule inhibitors on Zika virus induced Caspase-3 activity in human astrocytoma cells (AID 1224859; active = well fitted inhibition curve with a large enough effect;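 also: plate controls were ZIKV-infected untreated cells for no effect and uninfected cells for full effect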); details: SNB-19 ZIKV-induced caspase-3/7, luminescence, 6 h; series mostly up to 45.7 µM
Procedure, shortened: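 Caspase activation in ZIKV-infected SNB-19 cells (2 FFU/cell, 6 h) measured by Caspase-Glo 3/7 luminescence after 30 min RT; compound pre-incubated 1 h; normalised to uninfected and infected controls.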
For efficacy in this document: 0% is about no effect.

Row | SMILES | efficacy [1] [%] | outcome [2] | outcome [3] | AC50 [4] | outcome [5] | outcome [4] | Potency [6] | outcome [7] | AC50 [3] | AC50 [2]
1 | c1ccc(CNCCNCc2ccccc2)cc1 | 55.2 | inactive | inactive | 25.1 µM (active) | inactive |  |  |  |  | 
2 | C=CCNc1nc(NCC=C)nc(N2CCN(C(c3ccc(F)cc3)c3ccc(F)cc3)CC2)n1 | 31 | inactive | inactive |  | inactive | inactive |  |  |  | 
3 | CC/C(=C(/CC)c1ccc(O)cc1)c1ccc(O)cc1 | 26.9 | inactive | inactive |  | inactive | inactive |  |  |  | 
4 | C[C@@H]1CC[C@H]2[C@@H](C)C(=O)O[C@@H]3O[C@@]4(C)CC[C@@H]1[C@]32OO4 | 76.3 | inactive | inactive |  | inactive | inactive | inactive | inactive |  | 
5 | CCC(=O)O[C@]1(C(=O)COC)[C@@H](C)C[C@H]2[C@@H]3CCC4=CC(=O)C=C[C@]4(C)C3(F)[C@@H](O)C[C@@]21C (stereo partly specified) | 67.5 | inactive |  |  | inactive | inactive |  |  | 7.94 µM (active) | 
6 | CCCCC/C=C\C/C=C\CCCCCCCC(=O)NC(C)c1ccccc1 (stereo unspecified) | 130 | inactive | inactive | 39.8 µM (active) | inactive |  |  |  |  | 
7 | C[C@@H]1C[C@H]2[C@@H]3CCC4=CC(=O)C=C[C@]4(C)[C@@]3(F)[C@@H](O)C[C@]2(C)[C@@]1(O)C(=O)COC(=O)c1ccncc1 | 33.7 | inactive | inactive | 39.8 µM (active) | inactive |  |  |  |  | 
8 | Nc1nc2ccccc2n1Cc1ccc(F)cc1 | 54.1 | inactive | inactive | 39.8 µM (active) | inactive |  |  |  |  | 
9 | O=C(COc1ccc(Cl)cc1)N1CCN(Cc2ccc3c(c2)OCO3)CC1 | 71.8 | inactive | inactive | 39.8 µM (active) | inactive |  |  |  |  | 
10 | C[C@]12CCC(=O)C=C1[C@@H]1C[C@@H]1[C@H]1[C@@H]3[C@@H]4C[C@@H]4[C@@]4(CCC(=O)O4)[C@@]3(C)CC[C@@H]12 | 65.1 | inactive | inactive | 39.8 µM (active) | inactive |  |  |  |  | 
11 | C=C1C(=C/C=C2\CCC[C@]3(C)[C@@H]([C@H](C)/C=C/[C@@H](O)C4CC4)CC[C@@H]23)C[C@@H](O)C[C@@H]1O | 59.6 | inactive | inactive | 39.8 µM (active) | inactive |  |  |  |  | 
12 | CCC(=O)OC1(c2ccccc2)CCN(C)CC1 | 69.7 |  | inactive | 31.6 µM (active) |  |  | inactive | inactive |  | 31.6 µM (active)
13 | CC(=O)OC1(c2ccccc2)CCN(CCc2ccccc2)CC1 | 56.2 |  |  | 31.6 µM (active) |  |  | inactive | inactive | 31.6 µM (active) | 31.6 µM (active)
14 | COc1cc(C[C@@H](C)N)c(OC)cc1C | 32.9 |  | inactive | 35.5 µM (active) |  |  | inactive | inactive |  | 35.5 µM (active)
15 | OC(c1ccccc1)(c1ccccc1)C1CCNCC1 | 37.5 |  |  | 15.8 µM (active) |  |  | inactive | inactive | 15.8 µM (active) | 20 µM (active)
16 | O=C(CCCN1CCC(n2c(=O)[nH]c3ccccc32)CC1)c1ccc(F)cc1 | 109 |  |  | 25.1 µM (active) |  |  | inactive | inactive | 25.1 µM (active) | 25.1 µM (active)
17 | O=C1CN2CCOC2(c2ccccc2Cl)c2cc(Cl)ccc2N1 (stereo unspecified) | 46.2 | inactive | inactive |  |  | inactive | inactive | inactive |  | 
18 | CC[C@H](O)C(C[C@H](C)N(C)C)(c1ccccc1)c1ccccc1 | 49.4 |  |  | 8.91 µM (active) |  |  | inactive | inactive | 8.91 µM (active) | 11.2 µM (active)
19 | CN1C2CCC(C)(C)C1CC(OC(=O)C(O)(c1cccs1)c1cccs1)C2 (stereo unspecified) | 75.5 |  |  | 15.8 µM (active) |  |  | inactive | inactive | 15.8 µM (active) | 20 µM (active)
20 | C=CCOC(Cn1ccnc1)c1ccc(Cl)cc1Cl (stereo unspecified) | 85 |  | inactive | 39.8 µM (active) |  |  | inactive | inactive |  | 39.8 µM (active)
21 | O=C(N[C@H]1N=C(c2ccccc2F)c2cccc3c2N(CC3)C1=O)c1cc2ccccc2[nH]1 | -43.7 |  |  | 20 µM (active) |  |  | inactive | inactive | 20 µM (active) | 17.8 µM (active)
22 | CCN(CC)Cc1nccn1-c1ccc([N+](=O)[O-])cc1C(=O)c1ccccc1Cl | 96.4 |  | inactive | 39.8 µM (active) |  |  | inactive | inactive |  | 39.8 µM (active)
23 | CC(C(O)c1ccccc1)N(C)C/C=C/c1ccccc1 (stereo unspecified) | 90.1 |  | inactive | 35.5 µM (active) |  |  | inactive | inactive |  | 22.4 µM (active)
24 | Clc1ccc(C(OCCN2CCCCC2)c2ccccc2)cc1 (stereo unspecified) | 53.2 |  |  | 14.1 µM (active) |  |  | inactive | inactive | 14.1 µM (active) | 14.1 µM (active)
25 | CN1C(=O)[C@@H](NC(=O)c2cc3ccccc3[nH]2)N=C(c2ccccc2)c2ccccc21 | -160 |  | inactive |  |  | inactive | inactive | inactive |  | 39.8 µM (active)

Row | SMILES | efficacy [1] [%] | outcome [2] | outcome [3] | AC50 [4] | outcome [5] | outcome [4] | Potency [6] | outcome [7] | AC50 [3] | AC50 [2]
26 | CCC1(c2cccc(O)c2)CCCCN(C)C1 (stereo unspecified) | 34.9 |  | inactive | 39.8 µM (active) |  |  | inactive | inactive |  | 20 µM (active)
27 | CN1[C@@H]2CC[C@H]1CC(OC(=O)c1cc(Cl)cc(Cl)c1)C2 (stereo partly specified) | 82.4 |  |  | 28.2 µM (active) |  |  | inactive | inactive | 28.2 µM (active) | 25.1 µM (active)
28 | CN1CCC(N(Cc2ccccc2)c2ccccc2)CC1 | 45.7 |  |  | 4.47 µM (active) |  |  | inactive | inactive | 4.47 µM (active) | 7.08 µM (active)
29 | C=CCN1CC[C@]23CCCC[C@H]2[C@H]1Cc1ccc(O)cc13 | 55.2 |  | inactive | 39.8 µM (active) |  |  | inactive | inactive |  | 39.8 µM (active)
30 | O=C(N[C@@H]1N=C(c2ccccc2F)c2cccc3c2N(CC3)C1=O)c1cc2ccccc2[nH]1 | -148 |  |  | 15.8 µM (active) |  |  | inactive | inactive | 15.8 µM (active) | 25.1 µM (active)
31 | Oc1ccc2[nH]cc(CCCCN3CC=C(c4ccccc4)CC3)c2c1 | 50.4 |  |  | 8.91 µM (active) |  |  | inactive | inactive | 8.91 µM (active) | 6.31 µM (active)
32 | CCOC(C(=O)OCCN(C)C)(c1ccccc1)c1ccccc1 | 59.7 |  |  | 25.1 µM (active) |  |  | inactive | inactive | 25.1 µM (active) | 22.4 µM (active)
33 | COc1ccc2[nH]cc(CCN(C(C)C)C(C)C)c2c1 | 45.7 |  |  | 31.6 µM (active) |  |  | inactive | inactive | 31.6 µM (active) | 39.8 µM (active)
34 | CC(CC(C#N)(c1ccccc1)c1ccccc1)N(C)C (stereo unspecified) | 77.3 |  |  | 14.1 µM (active) |  |  | inactive | inactive | 14.1 µM (active) | 15.8 µM (active)
35 | Clc1ccc(CO/N=C(\Cn2ccnc2)c2ccc(Cl)cc2Cl)c(Cl)c1 | -155 |  | inactive | 31.6 µM (active) |  |  | inactive | inactive |  | 28.2 µM (active)
36 | CCc1ccc(C2CCNCC2)cc1 | 65.4 |  | inactive | 31.6 µM (active) |  |  | inactive | inactive |  | 25.1 µM (active)
37 | C[C@@H]1O[C@@H](O[C@@H]2C=C3CC[C@@H]4[C@H](CC[C@]5(C)[C@@H](c6ccc(=O)oc6)CC[C@]45O)[C@@]3(C)CC2)[C@H](O)[C@H](O)[C@H]1O | 35.7 |  |  | 7.94 µM (active) |  |  | inactive | inactive | 7.94 µM (active) | 8.91 µM (active)
38 | CCC(=O)C(CCN(C)C)(c1ccccc1)c1ccccc1 | 68.8 |  |  | 31.6 µM (active) |  |  | inactive | inactive | 31.6 µM (active) | 28.2 µM (active)
39 | Clc1ccc(CSC(Cn2ccnc2)c2ccc(Cl)cc2Cl)cc1 (stereo unspecified) | -183 |  |  | 4.47 µM (active) |  |  | inactive | inactive | 4.47 µM (active) | 5.62 µM (active)
40 | C#C[C@]1(O)CC[C@H]2[C@@H]3CCC4=CC(=O)CCC4=C3C=C[C@@]21CC | 138 |  |  | 15.8 µM (active) |  |  | inactive | inactive | 15.8 µM (active) | 20 µM (active)
41 | Cc1nnc2n1-c1sc(CCC(=O)N3CCOCC3)cc1C(c1ccccc1Cl)=NC2 | 52.3 | inactive | inactive |  |  | inactive | inactive | inactive |  | 
42 | C[C@H](CN1CCOCC1)C(C(=O)N1CCCC1)(c1ccccc1)c1ccccc1 | 92.9 |  | inactive | 44.7 µM (active) |  |  | inactive | inactive |  | 35.5 µM (active)
43 | C[C@]12Cc3nonc3C[C@@H]1CC[C@@H]1[C@@H]2CC[C@@]2(C)[C@H]1CC[C@]2(C)O | 48.4 |  |  | 17.8 µM (active) |  |  | inactive | inactive | 17.8 µM (active) | 15.8 µM (active)
44 | CCN(CC)CCOC(=O)C(C)(c1ccccc1)c1ccccc1 | 52.6 |  |  | 10 µM (active) |  |  | inactive | inactive | 10 µM (active) | 8.91 µM (active)
45 | CCCCCCCCCCCC[N+](C)(C)CCOc1ccccc1 | -194 |  |  | 25.1 µM (active) |  |  | inactive | inactive | 25.1 µM (active) | 39.8 µM (active)
46 | CCOC(=O)C1(c2ccccc2)CCN(CCc2ccc(N)cc2)CC1 | 105 |  |  | 20 µM (active) |  |  | inactive | inactive | 20 µM (active) | 28.2 µM (active)
47 | COc1cc(CC(C)N)c(OC)cc1Br (stereo unspecified) | 80.6 |  | inactive | 39.8 µM (active) |  |  | inactive | inactive |  | 31.6 µM (active)
48 | CCC(OC(C)=O)C(CC(C)NC)(c1ccccc1)c1ccccc1 (stereo unspecified) | -236 |  |  | 2.51 µM (active) |  |  | inactive | inactive | 2.51 µM (active) | 3.98 µM (active)
49 | COc1cc(C[C@@H](C)N)c(OC)cc1Br | 42.4 |  |  | 31.6 µM (active) |  |  | inactive | inactive | 31.6 µM (active) | 31.6 µM (active)
50 | CC(Cc1ccccc1)NCCCCl (stereo unspecified) | 66.3 |  |  | 35.5 µM (active) |  |  | inactive | inactive | 35.5 µM (active) | 22.4 µM (active)
